Assay results published in the supplement of paper PMC6555819.

These sequences were tested on THRa homodimer (NR concentration 90 nM) (assay: PBM binding z-score (relative to random genomic background probes); higher = stronger binding; sequences stand for … in GC…GCGATTGACAGCGTAGAATGAAGG).
Method in brief: (§1)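 On custom Agilent 4×180K arrays, double-stranded probes with 34-nt variable regions carried direct-repeat seeds, single-nucleotide variants, half-site ablations or random human genomic background. Ligand-free nuclear receptor dimers were applied for 1 h, and binding was read with antibodies against each partner (one per run). Binding z-scores come from regression-normalized fluorescence, with the random background probes as reference.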

Row | Sequence | PBM binding z-score
1 | TAGCCTAGGTCATTCAGGGGCCAATATAGAAAGC | 0.878
2 | CGAACTAGGTCAGGGACAGTGAATCTCCGCACGC | 1.07
3 | CCTGCTAGGTCATGGTCAGCTATTCTACAGTATG | 1.28
4 | GCTCGGAGGAAAAGGTCAGAGCTTTGTCCGTAGA | -0.291
5 | ATACCAAGGTGATCGTGAGGTCGTAGATACTAAC | 2.52
6 | CCGAGTAGGTTATGTGGCATTCAGGCAACGGTGA | 0.415
7 | CGTAGTTGGTCAAGGTCACACACGCTATAGGTAC | 3.89
8 | CCTTACGGGTCACTGACAGGTTATAGTATTTGGA | 0.562
9 | ATATGTAGGTAAGCTGGGGTCATTCAGACTAGGC | 3.38
10 | TCGAGTAGCTTAGTCGGGGCATTCAGCCAACATA | -0.688
11 | ATCTCTAGGTAACCTAGTTCAGTGAATGCCGAAC | 0.673
12 | TCATATAGGTAAAAAGGTGAAAGTCCGTAAGTTA | 0.644
13 | CCTACTGGGCCAAGGTCATTGATCAGTCAAAGCA | 2.36
14 | TAGCCTAGGTCATGCGGGCCAGTACAGTGTCGGC | 0.586
15 | AGAACGAGGGCAATGAGTTGATAGGACGGGTGGC | -0.116
16 | GATACAGGGTCAAGGCCAGAGTCCGCGTATTGAT | 1.37
17 | TCTTGTAGAGCAAGCAGGTTAAGAAAGCCTGAGT | -1.05
18 | ACAAACAGGTGATGAAGGTAACTCAGGCTATCAT | 0.203
19 | GTACCCAGGTGAATAGGTCGTTGATGAGTAGGCG | 0.537
20 | TCTGCTAGGTCGACGATGGTCAGCTAATCTGCTA | -0.884

Row | Sequence | PBM binding z-score
21 | ATCTCTAGGTAAATATAGTTCAGTGAATGCAAAT | 0.0877
22 | CAAACTAGGTCATGGTCAAAGTCGGTTTGTGCCA | 1.5
23 | CAAACTAGGCCAAAGGTCAAAGTCGAGCCAACCA | 0.417
24 | ATCTCTAGGTAATAGTTCAGTGAATCCCGAGGAT | 0.701
25 | CCTGCTAGGTCATGGTCAGCTACTCTACAGTATG | 1.42
26 | TAGCCTAGGTCATGGGCCGGTATACCACGCGAAC | 1.37
27 | TAGCCTAGGTCAGTTCGGGCCAGTATACGCTATA | 0.352
28 | GTAACGAGGGCATTCGAGTTGATAGCATGGCGAT | -0.244
29 | TGTCAAAGTTCAAAGGTAACATAAGTATCCACAC | 0.27
30 | ACTAGCAGGCCAAGGGTCCCTCAAGATTAGTCCG | -0.726
31 | CCTTGTTGGTCAAGGTCACACACGCTATAGGTAC | 4.1
32 | AGTCAAAGTTCATCTACGTAACGTAAGATATGCT | -0.445
33 | GCATATAGGTAATACAAGGTGAAAGGCCGATTGT | 0.753
34 | ACAGACAGGTGAGTGAAGGTAACTCTGCTGGACG | -0.492
35 | TCTTGTAGATCAGCATGTTAAGAAAGCTGGCCAA | -0.975
36 | CTAGACAGGTGAGAAGGTAACTCAGCCTCGATTA | -0.0949
37 | GCTGCTAGGTCAGGTTGGTCATCTAACGGGTACG | 0.942
38 | GCGACTGGGGCAAAGCAGGTTACGATAAGGTTGG | 0.0259
39 | TCGAGTAGGTTACCAATGGGGCAGTCAGCTTTCT | -1.12
40 | CAAACTAGGTCACCGGAAGGTCAAACTCCGCATG | 3.44

The sequences below were run on VDR homodimer (NR concentration 270 nM) in the same assay as above.
Method in brief: as §1

Row | Sequence | PBM binding z-score
41 | TAGCCTAGGTCATTCAGGGGCCAATATAGAAAGC | 2.13
42 | CGAACTAGGTCAGGGACAGTGAATCTCCGCACGC | -0.0543
43 | CCTGCTAGGTCATGGTCAGCTATTCTACAGTATG | 0.248
44 | GCTCGGAGGAAAAGGTCAGAGCTTTGTCCGTAGA | -0.277
45 | ATACCAAGGTGATCGTGAGGTCGTAGATACTAAC | 1.86
46 | CCGAGTAGGTTATGTGGCATTCAGGCAACGGTGA | 0.153
47 | CGTAGTTGGTCAAGGTCACACACGCTATAGGTAC | 2.45
48 | CCTTACGGGTCACTGACAGGTTATAGTATTTGGA | 1.17
49 | ATATGTAGGTAAGCTGGGGTCATTCAGACTAGGC | 4.3
50 | TCGAGTAGCTTAGTCGGGGCATTCAGCCAACATA | -0.534
51 | ATCTCTAGGTAACCTAGTTCAGTGAATGCCGAAC | 0.972
52 | TCATATAGGTAAAAAGGTGAAAGTCCGTAAGTTA | 0.718
53 | CCTACTGGGCCAAGGTCATTGATCAGTCAAAGCA | 2.15
54 | TAGCCTAGGTCATGCGGGCCAGTACAGTGTCGGC | 0.448
55 | AGAACGAGGGCAATGAGTTGATAGGACGGGTGGC | 3.01
56 | GATACAGGGTCAAGGCCAGAGTCCGCGTATTGAT | 1.73
57 | TCTTGTAGAGCAAGCAGGTTAAGAAAGCCTGAGT | -0.461
58 | ACAAACAGGTGATGAAGGTAACTCAGGCTATCAT | 0.203
59 | GTACCCAGGTGAATAGGTCGTTGATGAGTAGGCG | 0.0528
60 | TCTGCTAGGTCGACGATGGTCAGCTAATCTGCTA | -0.845

Row | Sequence | PBM binding z-score
61 | ATCTCTAGGTAAATATAGTTCAGTGAATGCAAAT | 1.2
62 | CAAACTAGGTCATGGTCAAAGTCGGTTTGTGCCA | 1.15
63 | CAAACTAGGCCAAAGGTCAAAGTCGAGCCAACCA | 1.61
64 | ATCTCTAGGTAATAGTTCAGTGAATCCCGAGGAT | 0.41
65 | CCTGCTAGGTCATGGTCAGCTACTCTACAGTATG | 0.186
66 | TAGCCTAGGTCATGGGCCGGTATACCACGCGAAC | 0.45
67 | TAGCCTAGGTCAGTTCGGGCCAGTATACGCTATA | 0.242
68 | GTAACGAGGGCATTCGAGTTGATAGCATGGCGAT | 3.97
69 | TGTCAAAGTTCAAAGGTAACATAAGTATCCACAC | 4.17
70 | ACTAGCAGGCCAAGGGTCCCTCAAGATTAGTCCG | -0.484
71 | CCTTGTTGGTCAAGGTCACACACGCTATAGGTAC | 3.13
72 | AGTCAAAGTTCATCTACGTAACGTAAGATATGCT | 4.34
73 | GCATATAGGTAATACAAGGTGAAAGGCCGATTGT | 0.114
74 | ACAGACAGGTGAGTGAAGGTAACTCTGCTGGACG | -0.195
75 | TCTTGTAGATCAGCATGTTAAGAAAGCTGGCCAA | -0.468
76 | CTAGACAGGTGAGAAGGTAACTCAGCCTCGATTA | -0.377
77 | GCTGCTAGGTCAGGTTGGTCATCTAACGGGTACG | 0.689
78 | GCGACTGGGGCAAAGCAGGTTACGATAAGGTTGG | -0.24
79 | TCGAGTAGGTTACCAATGGGGCAGTCAGCTTTCT | -1.05
80 | CAAACTAGGTCACCGGAAGGTCAAACTCCGCATG | 4.04
